Experiment [1] addresses Hepatocyte nuclear factor 4-alpha (Homo sapiens) (UniProt P41235). Description: ATG_HNF4a_TRANS: Attagene TRANS-FACTORIAL HepG2 Assay for human Hepatocyte Nuclear Factor 4 alpha (HNF4a) (AID 2282982; active = hit-call score of the fitted dose curve at least 0.9, where 1 is the maximum). The settings on record: HepG2 HNF4a transactivation reporter, mRNA readout. The method, boiled down:
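Multiplexed reporter assay: transfected HepG2, 24 h exposure, total RNA → oligo(dT) RT → PCR → 6-FAM extension → HpaI digest → CE fluorescence. DMSO = negative control.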

Experiment [2] in a line: ATG_M_06_TRANS: Attagene TRANS-FACTORIAL HepG2 Assay for M06 Transcription Factor (Internal Marker) (AID 2282983; active = hit-call score of the fitted dose curve at least 0.9, where 1 is the maximum). The settings on record: HepG2 Attagene TRANS M06 internal marker reporter. The method, boiled down: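 mRNA levels of a reporter transcript, quantified as FAM fluorescence on capillary electrophoresis, served as readout. HepG2 cells expressing exogenous GAL4-chimera reporter constructs were exposed for 24 h. Gain of signal over DMSO was evaluated.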

Experiment [3] addresses Nuclear receptor subfamily 4 group A member 2 (Homo sapiens) (UniProt P43354). Put plainly: ATG_NURR1_TRANS: Attagene TRANS-FACTORIAL HepG2 Assay for human Nuclear Receptor Related Protein 1 (NURR1) (AID 2282985; active = hit-call score of the fitted dose curve at least 0.9, where 1 is the maximum). The settings on record: HepG2 Attagene TRANS reporter, mRNA readout. The method, boiled down: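 Measures transcriptional activation by an exogenous NR-Gal4 chimera in transfected HepG2 liver cells. After 24 h, reporter RNA is reverse-transcribed, amplified and resolved by capillary electrophoresis; DMSO defines baseline.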

Experiment [4] concerns the target Transcriptional activator Myb (Homo sapiens) (UniProt P10242). Put plainly: ATG_Myb_CIS: Attagene CIS-FACTORIAL HepG2 Assay for human Myeloblastosis (Myb) Proto-Oncogene Transcription Factor (AID 2282986). As to conditions: HepG2 Attagene CIS-FACTORIAL Myb reporter transcription; actives raise or lower the signal. The method, boiled down:
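HepG2 cells were transiently transfected with cis-regulated multiple reporter transcription units reflecting endogenous Myb activity, then exposed to compound for 24 hours. Reporter mRNA was measured by RT-PCR with capillary electrophoresis; bidirectional fitting versus DMSO baseline.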

Experiment [5] deals with Nuclear respiratory factor 1 (Homo sapiens) (UniProt Q16656). Description: ATG_NRF1_CIS: Attagene CIS-FACTORIAL HepG2 Assay for human Nuclear Respiratory Factor 1 (NRF1) Orphan Gene (AID 2282987). The settings on record: HepG2 NRF1 cis-element reporter, Attagene multiplex; actives raise or lower the signal. The method, boiled down: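 HepG2 cells transiently transfected with multiple reporter transcription units under cis-regulatory promoter control, so endogenous transcription-factor activity is read. After 24 h compound exposure, reporter mRNA quantified by RT-PCR, fluorescent labelling, HpaI digestion and capillary electrophoresis; bidirectional fitting versus DMSO.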

Experiment [6] can be described thus: ATG_NFI_CIS: Attagene CIS-FACTORIAL HepG2 Assay for human Nuclear Factor I (NFI) (AID 2282989). The settings on record: HepG2 cis-regulatory reporter, NFI response element transcription; actives raise or lower the signal. The method, boiled down:
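Endogenous TF activity in HepG2 cells transiently transfected with cis-element-driven multiplexed reporter units, read 24 h after dosing. Reporter mRNA quantified by RT-PCR, 6-FAM labelling, HpaI digestion and capillary electrophoresis; bidirectional fit versus DMSO.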

In experiment [7] the target is Myc proto-oncogene protein (Homo sapiens) (UniProt P01106). Description: ATG_Myc_CIS: Attagene CIS-FACTORIAL HepG2 Assay for human Myelocytomatosis (Myc) Proto-Oncogene Transcription Factor (AID 2282990). The settings on record: HepG2, Attagene cis-reporter transcription factor activity; actives raise or lower the signal. The method, boiled down: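 After 24 h chemical treatment of HepG2 cells carrying multiplexed cis-regulated reporter constructs, reporter transcripts quantified by RT-PCR and capillary electrophoresis of fluorescent fragments. Gain or loss fitted against DMSO baseline.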

Experiment [8] can be described thus: ATG_NF_kB_CIS: Attagene CIS-FACTORIAL HepG2 Assay for human Nuclear Factor Kappa B (NF-kB) (AID 2282991). The settings on record: HepG2 Attagene cis-factorial NF-kB reporter mRNA; actives raise or lower the signal. The method, boiled down: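 HepG2 cells transiently transfected with multiplexed cis-element reporter units measuring endogenous transcription factor activity; reporter mRNA read 24 h after dosing by RT-PCR, fluorescent labelling, HpaI digestion and capillary electrophoresis. Bidirectional fit against DMSO baseline.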

Experiment [9] is described as follows: ATG_NRF2_ARE_CIS: Attagene CIS-FACTORIAL HepG2 Assay for human Nuclear Factor Erythroid 2 Related Factor 2 (NFR2) response to Antioxidant Response Elements (ARE) (AID 2282992). As to conditions: HepG2 Attagene ARE/NRF2 reporter, transcription factor activity; actives raise or lower the signal. The method, boiled down:
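Endogenous transcription factor activity read out as reporter transcript levels (RT-PCR plus capillary electrophoresis, fluorescence) in transiently transfected HepG2 cells. Measured at 24 h after dosing; gain or loss of signal fitted versus DMSO.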

Experiment [10] is described as follows: ATG_Oct_MLP_CIS: Attagene CIS-FACTORIAL HepG2 Assay for human Octamer-Binding Transcription Factor (Oct) (AID 2282993). As to conditions: HepG2 Attagene cis-factorial Oct reporter, mRNA; actives raise or lower the signal. The method, boiled down: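 HepG2 cells transiently transfected with cis-element-driven reporter transcription units (endogenous TF activity); 24 h compound exposure. Reporter mRNA quantified by RT-PCR, 6-FAM labelling, HpaI digestion and capillary electrophoresis; bidirectional fit versus DMSO baseline.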

The target in experiment [11] is Cellular tumor antigen p53 (Homo sapiens) (UniProt P04637). Put plainly: ATG_p53_CIS: Attagene CIS-FACTORIAL HepG2 Assay for human p53 Transcription Factor (AID 2282994). As to conditions: HepG2 p53 cis-element reporter, Attagene mRNA; actives raise or lower the signal. The method, boiled down: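 Endogenous p53 activity read in transiently transfected HepG2 from a cis-element-driven reporter transcript after 24 h exposure. RNA reverse-transcribed, PCR-amplified, fluorescently labelled and sized by capillary electrophoresis; gain or loss fitted against DMSO baseline.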

In experiment [12] the target is human Peroxisome Proliferator-activated Receptor alpha (PPARa), PPARA (gene 5465) (UniProt Q07869). Put plainly: ATG_PPARa_TRANS: Attagene TRANS-FACTORIAL HepG2 Assay for human Peroxisome Proliferator-activated Receptor alpha (PPARa) (AID 2283001; active = hit-call score of the fitted dose curve at least 0.9, where 1 is the maximum;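 for AC50: potency for gain of reporter signal over DMSO so agonist or activator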). The method, boiled down:
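Transfected HepG2 cells treated with test chemical for 24 h. RNA isolated, reverse-transcribed with oligo(dT), PCR-amplified, FAM-labelled and HpaI-digested. Fragments sized by capillary electrophoresis; gain-of-signal fit relative to DMSO.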

The target in experiment [13] is human Peroxisome Proliferator-activated Receptor delta (PPARd), PPARD (gene 5467) (UniProt Q03181). Description: ATG_PPARd_TRANS: Attagene TRANS-FACTORIAL HepG2 Assay for human Peroxisome Proliferator-activated Receptor delta (PPARd) (AID 2283002; active = hit-call score of the fitted dose curve at least 0.9, where 1 is the maximum). The method, boiled down: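 Read-out is induced reporter mRNA, quantified by RT-PCR with fluorescent labelling and capillary electrophoresis after 24 h dosing. Cells are HepG2 transiently carrying multiple GAL4-UAS reporter units driven by exogenous NR-GAL4 chimeras; DMSO serves as baseline.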

A short description of experiment [14]: ATG_M_32_TRANS: Attagene TRANS-FACTORIAL HepG2 Assay for M32 Transcription Factor (Internal Marker) (AID 2282984; active = hit-call score of the fitted dose curve at least 0.9, where 1 is the maximum;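 note: transcript level of a background control reporter unit measured by RT-PCR and capillary electrophoresis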). As to conditions: HepG2 Attagene TRANS M32 internal marker reporter. The method, boiled down: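 Cell-based TRANS-format assay in HepG2: exogenous chimeric GAL4 reporter units transiently expressed, compounds applied 24 h. Reporter mRNA detected by RT-PCR plus capillary electrophoresis; this readout is an internal background marker.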

Experiment [15] in a line: BSK_3C_TissueFactor: BioMAP Diversity Plus: 3C Assay for Tissue Factor Biomarker Activity (AID 2282997). The settings on record: BioMAP 3C HUVEC, tissue factor biomarker readout; actives raise or lower the signal. The method, boiled down:
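Tissue Factor measured by ELISA, 24 h after treatment of primary HUVEC in the BioMAP 3C setting.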

A short description of experiment [16]: BSK_3C_uPAR: BioMAP Diversity Plus: 3C Assay for Urokinase-type plasminogen activator receptor (uPAR) Biomarker Activity (AID 2282998). As to conditions: BioMAP 3C HUVEC, uPAR biomarker ELISA; actives raise or lower the signal. The method, boiled down: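 Primary human umbilical vein endothelial cells, 3C system; surface uPAR measured by ELISA 24 h after dosing. Cytotoxicity via SRB total protein in parallel cultures; bidirectional fit against DMSO.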

The nature of experiment [17]: BSK_3C_VCAM1: BioMAP Diversity Plus: 3C Assay for Vascular cell adhesion molecule 1 (VCAM1) Biomarker Activity (AID 2282999). As to conditions: BioMAP 3C HUVEC, VCAM1 ELISA, cytokine-stimulated; actives raise or lower the signal. The method, boiled down:
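Activity fitted in both directions relative to DMSO, with ELISA measurement of the surface marker on primary HUVEC (3C) at 24 h post-treatment; parallel SRB staining (0.1% SRB, TCA-fixed, 560 nm) flagged overt cytotoxicity.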

A short description of experiment [18]: BSK_4H_Eotaxin3: BioMAP Diversity Plus: 4H Assay for Eotaxin 3 Biomarker Activity (AID 2283000).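 For outcome: CCL26 protein level quantified by ELISA in parallel with SRB cytotoxicity check.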 The settings on record: primary human endothelial cells (HUVEC); actives raise or lower the signal. The method, boiled down:
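Eotaxin-3 (CCL26) levels were measured by ELISA in HUVEC primary cultures 24 h post-dosing. Gain or loss of signal was fitted in both directions, with DMSO serving as baseline and negative control.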

Several values for one entry are separate records, joined by “and”; a condition that tells them apart may be missing. Equal entries are not always repeated. Results filed as inconclusive are left out. A structure can be active in one record and inactive in another. Activity calls are given as the source filed them. Rule for the calls, unless noted: active = hit-call score of the fitted dose curve at least 0.9, where 1 is the maximum; inactive = score below 0.9.

10 molecules from PubChem BioAssay (EPA / NIEHS) can be followed below.

Sequence of Nuclear respiratory factor 1 (Homo sapiens) (Q16656 whole entry, looked up): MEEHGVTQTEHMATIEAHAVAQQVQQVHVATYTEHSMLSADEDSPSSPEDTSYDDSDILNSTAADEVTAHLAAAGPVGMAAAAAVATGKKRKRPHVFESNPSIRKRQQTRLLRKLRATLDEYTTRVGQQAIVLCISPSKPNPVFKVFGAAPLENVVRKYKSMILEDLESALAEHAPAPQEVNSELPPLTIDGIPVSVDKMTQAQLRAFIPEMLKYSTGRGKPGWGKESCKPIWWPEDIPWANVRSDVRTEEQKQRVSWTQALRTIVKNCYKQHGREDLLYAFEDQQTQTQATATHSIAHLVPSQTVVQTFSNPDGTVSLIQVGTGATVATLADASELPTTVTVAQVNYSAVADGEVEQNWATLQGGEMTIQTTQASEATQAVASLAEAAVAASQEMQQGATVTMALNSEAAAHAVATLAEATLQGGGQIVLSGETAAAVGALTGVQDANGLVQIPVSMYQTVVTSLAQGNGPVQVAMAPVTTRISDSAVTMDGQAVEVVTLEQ
Sequence of Hepatocyte nuclear factor 4-alpha (Homo sapiens) (P41235 whole entry, looked up): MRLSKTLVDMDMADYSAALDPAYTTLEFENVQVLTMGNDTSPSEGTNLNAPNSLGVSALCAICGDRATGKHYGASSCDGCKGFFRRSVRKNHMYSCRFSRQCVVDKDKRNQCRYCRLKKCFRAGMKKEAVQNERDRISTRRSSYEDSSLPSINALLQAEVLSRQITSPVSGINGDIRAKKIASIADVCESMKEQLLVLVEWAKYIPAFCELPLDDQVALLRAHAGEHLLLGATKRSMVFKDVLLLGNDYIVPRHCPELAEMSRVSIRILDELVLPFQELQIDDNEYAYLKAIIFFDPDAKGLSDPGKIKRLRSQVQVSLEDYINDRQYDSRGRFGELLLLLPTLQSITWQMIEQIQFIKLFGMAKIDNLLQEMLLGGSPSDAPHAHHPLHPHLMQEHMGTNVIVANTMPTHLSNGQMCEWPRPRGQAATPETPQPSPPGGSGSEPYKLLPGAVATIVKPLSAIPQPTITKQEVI
Sequence of Cellular tumor antigen p53 (Homo sapiens) (P04637 whole entry, looked up): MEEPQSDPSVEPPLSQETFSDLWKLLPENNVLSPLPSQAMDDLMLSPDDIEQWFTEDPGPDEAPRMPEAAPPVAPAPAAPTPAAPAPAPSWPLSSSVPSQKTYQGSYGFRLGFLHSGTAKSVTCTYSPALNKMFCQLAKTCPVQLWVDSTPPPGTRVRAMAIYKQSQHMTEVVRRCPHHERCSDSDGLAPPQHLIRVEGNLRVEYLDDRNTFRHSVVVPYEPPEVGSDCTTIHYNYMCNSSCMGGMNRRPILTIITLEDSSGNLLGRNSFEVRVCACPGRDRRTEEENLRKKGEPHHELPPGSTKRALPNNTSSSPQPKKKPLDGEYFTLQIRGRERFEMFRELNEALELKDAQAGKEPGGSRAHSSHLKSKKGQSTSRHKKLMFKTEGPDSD
Sequence of Myc proto-oncogene protein (Homo sapiens) (P01106 whole entry, looked up, the tested form may be a part): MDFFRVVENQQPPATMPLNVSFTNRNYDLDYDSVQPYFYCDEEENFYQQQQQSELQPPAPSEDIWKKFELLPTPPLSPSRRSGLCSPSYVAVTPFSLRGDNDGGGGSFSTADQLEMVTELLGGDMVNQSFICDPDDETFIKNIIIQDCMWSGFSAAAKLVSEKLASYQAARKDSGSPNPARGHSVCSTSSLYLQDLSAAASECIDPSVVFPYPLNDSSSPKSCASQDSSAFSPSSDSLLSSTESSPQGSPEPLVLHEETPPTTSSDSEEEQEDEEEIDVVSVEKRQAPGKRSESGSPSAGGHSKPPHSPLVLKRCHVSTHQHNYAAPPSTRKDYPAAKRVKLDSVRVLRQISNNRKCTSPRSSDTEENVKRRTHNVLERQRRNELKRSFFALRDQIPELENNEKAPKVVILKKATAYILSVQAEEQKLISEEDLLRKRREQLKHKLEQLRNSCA
Sequence of human Peroxisome Proliferator-activated Receptor alpha (PPARa), PPARA (gene 5465) (Q07869 whole entry, looked up, the tested form may be a part): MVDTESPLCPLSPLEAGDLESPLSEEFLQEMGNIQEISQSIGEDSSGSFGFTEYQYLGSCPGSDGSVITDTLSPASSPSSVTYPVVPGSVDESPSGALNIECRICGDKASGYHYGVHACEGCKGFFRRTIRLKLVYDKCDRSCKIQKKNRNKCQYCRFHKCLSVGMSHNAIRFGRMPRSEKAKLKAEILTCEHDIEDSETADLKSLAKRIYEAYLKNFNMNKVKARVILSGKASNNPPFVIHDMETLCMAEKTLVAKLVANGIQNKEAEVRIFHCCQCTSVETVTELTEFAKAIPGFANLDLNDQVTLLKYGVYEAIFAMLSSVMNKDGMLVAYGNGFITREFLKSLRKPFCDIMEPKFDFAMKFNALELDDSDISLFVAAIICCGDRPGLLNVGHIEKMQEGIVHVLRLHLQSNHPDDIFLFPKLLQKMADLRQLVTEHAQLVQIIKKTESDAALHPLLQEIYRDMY
Sequence of Transcriptional activator Myb (Homo sapiens) (P10242 whole entry, looked up): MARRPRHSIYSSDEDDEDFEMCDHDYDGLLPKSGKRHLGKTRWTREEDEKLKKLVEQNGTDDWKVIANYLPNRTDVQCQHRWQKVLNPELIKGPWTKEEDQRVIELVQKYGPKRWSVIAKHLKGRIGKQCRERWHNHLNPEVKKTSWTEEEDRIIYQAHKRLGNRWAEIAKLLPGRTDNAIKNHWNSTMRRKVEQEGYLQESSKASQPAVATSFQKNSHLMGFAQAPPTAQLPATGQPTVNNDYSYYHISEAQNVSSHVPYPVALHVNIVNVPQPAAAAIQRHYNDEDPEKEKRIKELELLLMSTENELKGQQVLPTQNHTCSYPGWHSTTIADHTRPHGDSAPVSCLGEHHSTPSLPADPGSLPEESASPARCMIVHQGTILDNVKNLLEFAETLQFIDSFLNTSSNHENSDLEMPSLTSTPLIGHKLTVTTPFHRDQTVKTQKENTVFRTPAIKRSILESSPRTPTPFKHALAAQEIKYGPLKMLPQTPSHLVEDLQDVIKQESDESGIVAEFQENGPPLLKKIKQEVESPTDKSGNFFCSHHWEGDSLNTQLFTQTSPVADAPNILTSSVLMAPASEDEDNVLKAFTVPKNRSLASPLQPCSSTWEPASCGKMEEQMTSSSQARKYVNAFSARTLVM
Sequence of human Peroxisome Proliferator-activated Receptor delta (PPARd), PPARD (gene 5467) (Q03181 whole entry, looked up, the tested form may be a part): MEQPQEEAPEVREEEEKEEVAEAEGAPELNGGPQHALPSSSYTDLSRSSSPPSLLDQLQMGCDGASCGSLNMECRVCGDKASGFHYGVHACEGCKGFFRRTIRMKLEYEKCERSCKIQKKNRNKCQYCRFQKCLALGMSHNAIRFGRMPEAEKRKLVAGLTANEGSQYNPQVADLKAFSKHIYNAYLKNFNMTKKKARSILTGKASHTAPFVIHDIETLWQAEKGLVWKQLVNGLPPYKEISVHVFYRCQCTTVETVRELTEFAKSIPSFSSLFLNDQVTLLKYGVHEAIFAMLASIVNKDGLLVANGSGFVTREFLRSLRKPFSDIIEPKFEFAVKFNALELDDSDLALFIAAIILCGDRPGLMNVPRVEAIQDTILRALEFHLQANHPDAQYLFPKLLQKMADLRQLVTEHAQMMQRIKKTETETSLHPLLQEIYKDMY
Sequence of Nuclear receptor subfamily 4 group A member 2 (Homo sapiens) (P43354 whole entry, looked up, the tested form may be a part): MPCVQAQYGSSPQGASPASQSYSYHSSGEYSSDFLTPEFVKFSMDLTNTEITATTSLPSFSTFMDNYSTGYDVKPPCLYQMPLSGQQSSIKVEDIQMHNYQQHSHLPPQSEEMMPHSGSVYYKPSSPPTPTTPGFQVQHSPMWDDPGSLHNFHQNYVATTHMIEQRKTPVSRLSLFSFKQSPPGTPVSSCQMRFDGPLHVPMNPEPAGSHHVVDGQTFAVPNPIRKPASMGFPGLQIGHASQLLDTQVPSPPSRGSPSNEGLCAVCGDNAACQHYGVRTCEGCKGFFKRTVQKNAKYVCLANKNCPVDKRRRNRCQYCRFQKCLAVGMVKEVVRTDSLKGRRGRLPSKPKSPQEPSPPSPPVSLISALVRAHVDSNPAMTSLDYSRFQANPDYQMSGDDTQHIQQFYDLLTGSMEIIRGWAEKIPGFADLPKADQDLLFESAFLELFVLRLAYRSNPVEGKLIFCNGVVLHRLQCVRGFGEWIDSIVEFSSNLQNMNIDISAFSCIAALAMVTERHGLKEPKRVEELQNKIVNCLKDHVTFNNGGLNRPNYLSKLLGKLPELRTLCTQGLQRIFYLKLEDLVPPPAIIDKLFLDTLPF

With `O=C(O)CN(CCCN(CC(=O)O)CC(=O)O)CC(=O)O`, the result in [1], in experiment [2], in experiment [3], in [4], in [5] and in experiment [6] was inactive. The call in [7], in [8], in experiment [10], in experiment [11], in experiment [12] and in experiment [13] was inactive. The concentration at half-maximal activity (AC50) in experiment [9] is 6.54 µM (active).
As to `O=S(=O)(O)C(F)(F)C(F)(F)C(F)(F)C(F)(F)C(F)(F)C(F)(F)C(F)(F)C(F)(F)C(F)(F)C(F)(F)F`, the molecule was called inactive in [1], in [2], in experiment [14], in [4], in experiment [5] and in experiment [7]. Further, the call in experiment [10], in experiment [11], in [15], in experiment [17], in experiment [18] and in [12] was inactive. The molecule was called inactive in experiment [13]. Further, the AC50 in experiment [8] is 14.6 µM (active) and 9.12 µM (active); in [9], 47.3 µM (active) and 25.4 µM (active); in experiment [16], 24.6 µM (active) and 13.3 µM (active); in experiment [18], 5.83 µM (active).
`CCCCCCCCCCCCCCCC(=O)OC`: the molecule was called inactive in experiment [1], in [14], in experiment [4], in experiment [5], in experiment [6] and in [7]. Moreover, the molecule was called inactive in experiment [9], in experiment [10], in experiment [11], in experiment [12] and in experiment [13].
For the molecule `CCOC=O`, the molecule was classed as inactive in experiment [1], in [2], in [4], in experiment [5], in [6] and in [7]. For the same molecule, the result in experiment [8], in experiment [9], in [11], in [12] and in experiment [13] was inactive.
On to `Cc1ccc(C(=O)c2ccccc2)cc1`, for which the call in experiment [1], in experiment [14], in experiment [4], in experiment [5], in experiment [6] and in [7] was inactive. In addition, the result in experiment [8], in experiment [10], in [11] and in experiment [16] was inactive. For the same molecule, the AC50 in experiment [9] was 28 µM (active); in experiment [15], 11.3 µM (active); in experiment [17], 26.3 µM (active); in [18], 28.4 µM (active).
Regarding `C=Cc1ccc(O)c(OC)c1`, the call in experiment [1], in experiment [14], in experiment [4], in experiment [5], in experiment [6] and in [7] was inactive. The outcome in experiment [8], in experiment [10], in [11] and in experiment [13] was inactive. Further, in experiment [9], the AC50 is 6.89 µM (active).
On to `Cc1cccc2c1ccc1ccccc12`, for which the molecule was called inactive in experiment [1], in experiment [14], in experiment [4], in experiment [5], in experiment [6] and in experiment [7]. The call in [8], in experiment [9], in experiment [10], in experiment [11], in [16] and in experiment [17] was inactive. For the same molecule, the result in [18], in experiment [12] and in [13] was inactive. Besides, in experiment [15], the concentration at half-maximal activity (AC50) was 0.0495 µM (active).
In the case of `Brc1cc(Br)c(Oc2c(Br)cc(Br)c(Br)c2Br)cc1Br`, the outcome in [2], in experiment [14], in experiment [4], in experiment [5], in [6] and in experiment [7] was inactive. Further, the outcome in experiment [8], in [9], in [10], in [11], in experiment [12] and in experiment [13] was inactive.
For `CCCCCCC(C)(C)C(=O)O`, the call in [2], in [14], in experiment [4], in [5], in experiment [6] and in [7] was inactive. Also, the outcome in experiment [8], in [10], in experiment [11] and in [13] was inactive. Also, the half-maximal activity concentration (AC50) in experiment [9] was 117 µM (active); in experiment [12], 18 µM (active).
On to `CCOC(OCC)C(=O)c1ccccc1`, for which the call in [1], in experiment [14], in [3], in experiment [4], in [5] and in experiment [6] was inactive. Further, the molecule was classed as inactive in experiment [7], in [8], in experiment [9], in experiment [10] and in experiment [11].
